Shown is part of a subset that was picked to be rich in hits.
LmPK inh – blocks Leishmania mexicana pyruvate kinase activity; 290,000 compounds, 0.37% hits; purified LmPK, Kinase-Glo ATP luminescence, 1 h; Potency, µM (titrated, usually from 57.5 µM), actives largely listed as inhibitors; Q27686
Target sequence (Q27686 whole entry, looked up): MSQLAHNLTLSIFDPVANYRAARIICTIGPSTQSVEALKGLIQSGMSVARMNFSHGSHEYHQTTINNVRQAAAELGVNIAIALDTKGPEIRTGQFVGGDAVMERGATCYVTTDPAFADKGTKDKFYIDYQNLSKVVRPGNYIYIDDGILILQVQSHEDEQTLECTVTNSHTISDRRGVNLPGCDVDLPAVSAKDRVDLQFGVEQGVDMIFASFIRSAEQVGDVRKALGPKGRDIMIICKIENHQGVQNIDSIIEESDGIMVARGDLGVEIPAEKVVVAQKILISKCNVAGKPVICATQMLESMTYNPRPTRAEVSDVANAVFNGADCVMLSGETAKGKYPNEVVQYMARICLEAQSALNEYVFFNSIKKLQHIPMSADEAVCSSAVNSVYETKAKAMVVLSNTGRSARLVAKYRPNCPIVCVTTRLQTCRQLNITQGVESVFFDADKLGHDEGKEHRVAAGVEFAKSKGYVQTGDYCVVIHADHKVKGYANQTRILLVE
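Purified LmPK (0.1 nM) converted ADP (0.1 mM) to ATP with PEP (0.5 mM) in imidazole buffer pH 7.2 with KCl and MgCl2, 1 h at room temperature. ATP was read by Kinase-Glo luminescence; data normalized to uninhibited and no-enzyme controls.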
Shiga inhibitor – Shiga toxin inhibition | 290,000 compounds, 9.2% hits | Vero cells, Shiga toxin protein synthesis inhibition reporter | inhibition, % at 38.7 µM; in the data active means inhibition mostly above about 28%, no sharp cut-off; inactive means mostly below about 43%
Giardia FBPA inh – blocks Giardia fructose-bisphosphate aldolase activity | A8B2U2 | purified Giardia FBPA | Potency, µM (top dose mostly 59.6 µM), hits mostly inhibitors | 290,000 compounds, 0.71% hits; further: nearly all actives have a fitted effect of over 55% in size
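Giardia FBPA (40 nM reagent) was preincubated 10 min at RT with compound (up to 57.5 uM final), then substrate plus GAPDH/TPI/NAD/arsenate coupling system with diaphorase/resazurin was added; resorufin fluorescence (525/598 nm) was read after 20 min.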
TbPYK inhibitor – T. brucei pyruvate kinase inhibition; Potency, µM (doses to about 76.8 µM), actives largely listed as inhibitors; 410,000 compounds, 0.12% hits; TbPYK enzyme, Kinase-Glo Plus ATP luminescence, 45 min; Q57TT1; further: nearly all actives have a fitted effect of over 50% in size
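Quantitative HTS: titrated library compounds versus trypanosomal pyruvate kinase in TEA buffer (pH 7.2) containing KCl, MgCl2, BSA and Tween-20. Reactions were initiated with ADP, 130 uM final. Kinase-Glo Plus luminescence was read after 45 min at RT.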
Cycloheximide cs – counter-screen hit for Shiga toxin inhibitors, cycloheximide. AID 2314. max response, %. cell reporter, cycloheximide protein synthesis inhibition counterscreen. 300,000 compounds, 12% hits; in the data active means max response mostly above about 13%, no sharp cut-off; inactive means mostly below about 14%; further: read at 38.3 µM for the half of the compounds with a filed dose
RE007 growth inh – less growth of the S. pombe RE007 Vpr strain; Potency, µM (top dose mostly 92.2 µM), most hits filed as inhibitors; S. pombe RE007 Vpr strain, BacTiter-Glo ATP luminescence, 24 h; 360,000 compounds, 0.21% hits; active means well fitted falling curve with a large enough effect; inconclusive means small, poorly fitted or top-dose-only effect; inactive means no such curve, though single readings can be large or run the other way; further: nearly all actives have a fitted effect of over 50% in size
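Fission yeast strain RE007, carrying one chromosomally integrated HIV-1 vpr copy, was seeded at OD 0.01 in PMG+AL medium with 23 nL pinned compound. After 24 h at 30 °C and 99% humidity, viability was read by BacTiter-Glo luminescence.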
Numbers stand for hits; n = inactive; u = inconclusive; x = no result shown; + = active, no number; [ ] = remark or other dose. Unless noted, the call rests on the fitted dose curve; in most records, active means well fitted curve in the direction sought with a large enough effect; inconclusive means small, poorly fitted or top-dose-only effect, or another doubt; inactive means no such curve, though single readings can be large; an effect the other way counts as inactive or inconclusive.

SMILES | LmPK inh | Shiga inhibitor | Giardia FBPA inh | TbPYK inhibitor | Cycloheximide cs | RE007 growth inh
N#Cc1nc(-c2ccccc2F)oc1NCCc1ccccc1 | n | n | n | n | 41.0 | n
COc1ccc(C(=O)Nc2cccc(C(=O)N3CCCC3)c2)cc1 | n | n | n | n | 11 | n
CCCCc1ccc(S(=O)(=O)NC(=O)C2(C)CCN2C(=O)CCc2cccs2)cc1 (stereo not drawn) | x | x | x | n | x | n
CN1C(=O)NC(=O)/C(=C\C=C\c2ccccc2[N+](=O)[O-])C1=O | n | n | u | u | 24.0 | n
CC1Cc2cc(/C=C3/SC(=S)N(C)C3=O)ccc2O1 (stereo not drawn) | n | n | n | n | n | n
Cn1c(=O)c(=O)n(C)c2cc(S(=O)(=O)Nc3ccc(Cl)c(C(F)(F)F)c3)ccc21 | x | x | x | n | x | x
CCCC(C)c1oc(=O)cc(O)c1C (stereo not drawn) | x | x | x | n | x | n
O=C(Nc1ccc2c(c1)OCCO2)C1CC(c2ccccc2Cl)=NO1 (stereo not drawn) | n | 117 | n | n | 61 | n
Cc1cccc(C)c1NC(=O)CN(CC(=O)O)CC(=O)O | x | x | x | n | x | x
COc1ccc(-c2csc(N(Cc3ccco3)C(=O)c3cccs3)n2)cc1 | n | 56.6 | n | n | 21.8 | n
CCc1ccc2oc(C(=O)Nc3cccc(Cl)c3C)cc(=O)c2c1 | x | x | x | n | x | x
O=c1cnc2cnc(N3CCNCC3)nc2n1Cc1cccs1 | x | x | n | n | x | x
O=C(/C=C/Sc1ccccc1)c1ccccc1 | u | 182 | n | n | 140 | u
Cc1noc(C(=O)NCC2CCCO2)c1Cl (stereo not drawn) | n | n | n | n | n | n
COc1ccc2nc(NC3=NCCN3)sc2c1 | n | 28 | n | n | 55 | n
O=C(CCn1c(=O)sc2ccccc21)NCc1ccc2c(c1)OCO2 | n | n | n | n | 12 | n
COc1cc2c(cc1OC)/C(=C/C(=O)c1ccc(OC)c([N+](=O)[O-])c1)NCC2 | n | n | n | n | 11 | n
CNC(C(=O)c1ccccc1)C(OC)c1ccc(C)cc1 (stereo not drawn) | n | 44.0 | n | n | 11.4 | n
O=C(CSC1=NNC(c2ccccn2)S1)Nc1cccc(Cl)c1 (stereo not drawn) | n | 62 | n | n | 40 | n
Oc1ccc2c(ccc3[nH]cnc32)c1 | n | 51 | n | n | 28 | x
CC(C)c1ccc(NC(=O)NN2CCOCC2)cc1 | n[11.5 µM] | 138 | n | n | 43 | n
O=C(C[n+]1ccc(C(=O)N/N=C/c2ccc(OCc3ccccc3)cc2)cc1)c1ccccc1 | n | 61.7 | n | n | 53.7 | n
CC(=O)C1=CCC(c2ccccc2Cl)N(S(=O)(=O)c2ccc(C)cc2)C1 (stereo not drawn) | x | x | x | n | x | n
COc1cc(Cl)c(C)cc1NC(=O)CN1CCN(C(=O)C2CC2)CC1 | x | x | x | n | x | n
CC(C)(C)OC(=O)CN1C(=O)S/C(=C\c2ccc(-c3cccc(C(=O)O)c3)o2)C1=O | n | 118 | n | x | 27 | x
SMILES | LmPK inh | Shiga inhibitor | Giardia FBPA inh | TbPYK inhibitor | Cycloheximide cs | RE007 growth inh
O=C(Nc1ccc(C(=O)NCC2CCN(Cc3ccccc3F)CC2)cc1)C1=CSCCO1 | n | n | x | n | 14 | n
Cc1ccc(CNC(=O)C2CCC(=O)N(CCc3cccc(F)c3)C2)s1 (stereo not drawn) | n | n | n | n | n | n
C=CCn1c(SCC(=O)c2cccs2)nnc1-c1cccc(OC)c1 | n | 36.7 | n | n | 17.6 | n
COc1ccc(C(=O)NCC2(N3CCN(C)CC3)CCCCC2)cc1 | x | x | x | n | x | x
CSc1ccc(CN2C(=O)C(C)ON=C2c2ccccc2F)cc1 (stereo not drawn) | x | x | x | n | x | n[18.4 µM]
COc1ccc(CCNC(=O)CC2(CC3=NS(=O)(=O)c4ccccc4N3)CCCC2)cc1OC | n | n | x | n | n | n
NC(=S)NN=C(c1ccccc1)c1ccccc1 | n | n | u | n | n | n
O=C(Nc1ccc2nc(-c3ccccc3)[nH]c2c1)c1cccs1 | n | n | n | n | 32 | n
O=C(CCc1nnc(CCCc2ccccc2)o1)NCCCC1CCCC1 | n | 120 | n | n | 41 | n

Screens (PubChem)
